WT yeast gro inh – growth inhibition of WT strain, primary screen, mitochondrial fusion inhibitor project, WT and mutant strains, chemical genetic; mitochondrial fusion phenotypic screen; inhibition, % at 10 µM; AID 1362, 2008; hit rate 2.1% among 190,000; in the data active means inhibition above about 58%; tested in S. cerevisiae
ROMK mod – ROMK potassium channel modulators, primary screen, cell-based, thallium flux, MLSMR library | ATP-sensitive inward rectifier potassium channel 1 (Homo sapiens), P48048 | Tet-inducible ROMK, thallium flux fluorescence; actives lie on both sides | B-score at 10 µM | hit rate 2% among 130,000;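 active means signal ratio slope over the read window, or its plate-corrected B-score, at least 3 SD from the plate mean, either direction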;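 further: B-score of the F/F0 ratio slope over 7 to 12 s after thallium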
Lmaj promast – Leishmania major promastigote growth inhibition, primary screen; AID 1063, 2008; hit rate 9% among 200,000; inhibition, % at 10 µM; Leishmania major promastigotes, resazurin fluorescence viability; in the data active means inhibition above about 50%;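 further: promastigotes grown with compound for 44 hours at 28 °C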
KCC2 mod – KCC2 cotransporter modulators, thallium flux, primary screen, cell-based, HEK293 KCC2, FluoZin-2 fluorescence, MLSMR. Solute carrier family 12 member 5 (Homo sapiens), Q9H2X9. KCC2 cells, thallium flux FluoZin-2 fluorescence. B-score of Tl+ flux slope (higher = more flux/activation; lower = inhibition) at 10 µM. hit rate 2.2% among 190,000. AID 1456, 2008;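 active means thallium flux slope and its plate-corrected score both differing from the plate sample mean at a set confidence after two filtering rounds, in either direction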;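 further: slope of fluorescence scaled to starting intensity during 10 to 20 s after thallium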
m-calpain inh – inhibitors of pig calpain II, primary screen, biochemical, fluorogenic peptide substrate, 1536-well. hit rate 0.37% among 220,000. inhibition, % at 16 µM. purified calpain II, 30 min;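 active means inhibition above about 50%, limit read from the data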
Numbers without * were called inactive; i = inactive; / = not tested or not shown. The list is not random: actives were taken first. Their share in the collection is about 12%.

SMILES | WT yeast gro inh | ROMK mod | Lmaj promast | KCC2 mod | m-calpain inh
CN(CC(=O)O)S(=O)(=O)c1ccc2c(c1)NC(=O)CC(=O)N2 | -15 | 0.47 | 2 | -0.99 | 5
O=C(c1cc(-c2ccccc2)on1)N1CCN(Cc2ccc3c(c2)OCO3)CC1 | -16 | -1.4 | 90* | -0.18 | -1
COc1cnc(-c2ccccn2)nc1Sc1ccc(Cl)cc1 | 3 | -1.1 | 100* | / | 20
Cc1ccccc1Cc1ccc(Cl)nn1 | -28 | -0.19 | -7 | -0.015 | -13
COc1ccc2o/c(=N\O)c(C(=O)Nc3ccccc3OC)cc2c1 | -4 | / | 97* | 0.3 | -26
COCCCNC(=S)NNC(=O)c1ccc(S(=O)(=O)N2CCC(C)CC2)cc1 | -8 | 0.074 | -3 | -1.2 | -11
CCC(=O)NC(=S)Nc1cccc(NC(=O)c2ccc(Cl)cc2Cl)c1 | -10 | / | -6 | / | -31
CC1=C(C#N)C(NC(=O)c2ccc(Cl)cc2)(C(F)(F)F)C(=O)N1 (stereo not drawn) | -5 | 0.11 | -5 | 0.41 | -5
O=C(NCc1ccc2c(c1)OCO2)c1cccc(Cl)c1 | -2 | / | -4 | 0.94 | 8
CCC1Cc2c(nc(N)c3c(N)nc(N4CCCCC4)c(C#N)c23)O1 (stereo not drawn) | -11 | 1.4 | 51* | -1.7 | i
O=C(NNc1nc2ccccc2s1)Nc1ccccc1 | 9 | -0.3 | 40 | 1.4 | 9
CC1(C)CC(N=Cc2c(O)n(Cc3ccc4c(c3)OCO4)c(=O)c3ccccc23)CC(C)(C)N1 | -18 | -0.52 | 101* | -0.042 | -17
Cc1ccc(C2=Nc3ccc(Br)cc3C(c3ccncc3)=NN2)cc1 | 14 | 0.039 | 85* | -1.3 | -2
CCOC(=O)C=C(C(=O)OCC)C(=O)OCC | 16 | 1 | 100* | 0.46 | 19
Cc1nnsc1C(=O)N1CCC(CO)(Cc2ccccc2Cl)CC1 | / | / | / | -0.55 | 7
CC(NCc1ccc(N(C)C)cc1)C1CC2CCC1C2 (stereo not drawn) | 4 | -1.8 | 98* | / | 24
C#CCn1cc(/C=N/NC(=O)COc2cccc3cccnc23)c2ccccc21 | 8 | 0.48 | 58* | -0.039 | 19
CC(C)(C)c1ccc(NC(=O)Nc2ccc3ccccc3n2)cc1 | / | -0.39 | / | -0.051 | 0
CCOc1ccc(Br)cc1S(=O)(=O)Nc1ccc(NC(=O)c2ccccc2F)cc1 | -13 | 0.27 | 7 | -0.39 | -15
O=C(O)CCN1CCOCC1 | -5 | / | -1 | 0.8 | 11
CCc1cccc(OCCCn2ccnc2)c1 | 11 | 0.057 | 95* | 0.47 | -13
Cc1ccc(C)c(CSC2=NCCN2C(=O)c2cccs2)c1 | 3 | 0 | 6 | -0.051 | -10
CCN(CC)S(=O)(=O)c1cccc(C(=O)N/N=C/c2ccc([N+](=O)[O-])o2)c1 | -8 | -0.65 | 100* | 0.97 | -22
C[C@H](NC(=O)NCc1ccc(F)cc1)C(=O)O | -8 | 1 | -6 | 0.77 | 2
CS(=O)(=O)c1[nH]nc(-c2ccccc2)c1C#N | / | / | / | -1.1 | 5
SMILES | WT yeast gro inh | ROMK mod | Lmaj promast | KCC2 mod | m-calpain inh
CN1CCC(N(C)C(=O)c2sc3cc(F)ccc3c2Cl)CC1 | 1 | -0.25 | 90* | 0.086 | 9
CCn1ccnc1CN(C)Cc1cn(-c2ccc(C)cc2)nc1-c1cccc(C)c1 | 68* | / | 78* | -0.19 | -8
COC(=O)c1sc(C(C)(C)C)cc1CSc1ccccc1 | / | / | / | -0.9 | 11
Brc1ccccc1-c1nnc(CSc2nncn2-c2ccccc2)o1 | -5 | / | 98* | -1.4 | -51
COc1ccc(/C=N/Nc2nc(Nc3ccccc3)nc(N3CCCCC3)n2)c(OC)c1 | 6 | / | 100* | -0.48 | 5
CCOCCCNC(=S)N1CCC(C(=O)c2ccc3c(c2)OCCO3)CC1 | 4 | 0.018 | 17 | -0.013 | -24
CCC1CCCCN1C(=S)NC(=O)c1ccc([N+](=O)[O-])cc1 (stereo not drawn) | 19 | / | -2 | 46* | 2
CC(=O)Oc1ccc(Cl)cc1/C=C/c1ccc2ccccc2n1 | 31 | / | 55* | -0.18 | -10
Cc1ccc(/C=C/C(=O)c2c(C)cc(C)[nH]c2=O)cc1 | 23 | / | 61* | / | -11

Assay outcomes from PubChem BioAssay.
